Most compounds without a hit are left out; they make up all but 4% or so of the library.
tim10-1 inh – growth inhibitors of tim10-1 mutant yeast | S. cerevisiae tim10-1 ts strain growth, BacTiter-Glo, 24 h | inhibition, % at 20 µM | hit rate 2.2% among 330,000 | AID 463190;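 active = inhibition of at least 40%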;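 note: mutant grown at 25 °C; 0% = DMSO wells with yeast and 100% = wells holding no yeast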
tim23-1 inh – growth inhibitors of tim23-1 mutant yeast; AID 463212; hit rate 1.3% among 330,000; S. cerevisiae tim23-1 growth, BacTiter-Glo luminescence, 24 h; inhibition, % at 20 µM;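 active = growth inhibition of the mutant yeast at or above 50%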;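 note: temperature-sensitive mutant grown at 25 °C; plate controls were DMSO-treated mutant yeast for no effect and medium wells lacking yeast for full effect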
NALP1 inh – inhibitors of NALP1 inflammasome in yeast. S. cerevisiae NALP1/ASC/caspase-1 growth, X-gal OD620, 72 h. inhibition, % at 10 µM. hit rate 0.61% among 280,000; in the data active = inhibition mostly above about 24%, no sharp cut-off; inactive = mostly below about 32%
TIM10 inh – inhibits growth of TIM10 yeast strain; inhibition, % at 10 µM; hit rate 1.4% among 330,000; S. cerevisiae TIM10 strain growth, BacTiter-Glo luminescence, 24 h;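 active = inhibition of 40% or more at the single tested concentration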;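 note: wild-type TIM10 isogenic control strain grown at permissive 25 °C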
NALP3 yeast inh – NALP3 inhibition in yeast; inhibition, % at 10 µM; Yeast reconstituted NLRP3/ASC/caspase-1, beta-gal luminescence, 24 h; hit rate 0.39% among 330,000; AID 2825;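 active = inhibition of 50% or more; inactive = inhibition below 50%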;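 note: plate controls were induced DMSO wells for no effect and uninduced yeast grown without galactose for full effect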
tim10-1 conf – tim10-1 yeast growth inhibition, confirmed; AID 463213; S. cerevisiae tim10-1 ts strain growth, BacTiter-Glo, 24 h; shares compounds with tim10-1 inh; inhibition, % at 20 µM; hit rate 56% among 7,400;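 active = inhibition of yeast growth at or above a set limit in either of two repeat tests at 20 µM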;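 note: tim10-1 mutant grown at permissive 25 °C to find synthetic lethal compounds; 0% = DMSO yeast wells and 100% = medium wells without yeast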
TIM10 conf – confirmation of TIM10 yeast growth inhibitors | S. cerevisiae tim10 strain growth, BacTiter-Glo luminescence, 24 h | AID 463215 | hit rate 63% among 4,600 | inhibition, % at 10 µM | shares compounds with TIM10 inh;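 active = inhibition of yeast growth at or above a set limit in either of two replicates at 10 µM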;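 note: this counterscreen used the strain with wild-type TIM10; 0% = yeast with DMSO and 100% = medium wells lacking yeast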
tim23-1 conf – tim23-1 yeast growth inhibition, confirmed; inhibition, % at 20 µM; hit rate 83% among 4,400; shares compounds with tim23-1 inh; S. cerevisiae tim23-1 growth, BacTiter-Glo luminescence, 24 h;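 active = inhibition above about 39% in either of two replicate wells at 20 µM, limit read from the data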;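 note: temperature-sensitive tim23-1 mutant grown at 25 °C; 0% = DMSO wells with yeast and 100% = medium wells without yeast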
* = called active by the depositor; nt = no result given.

SMILES	tim10-1 inh	tim23-1 inh	NALP1 inh	TIM10 inh	NALP3 yeast inh	tim10-1 conf	TIM10 conf	tim23-1 conf
Cc1ccc(N=Cc2c(C)[nH]n(-c3nc4ccccc4[nH]3)c2=O)cc1	62*	65*	23	44*	-3	60*	-11	68*
O=C(COC(=O)c1ccc([N+](=O)[O-])s1)NCc1ccccc1	41*	51*	30	54*	4	41*	32*	33
CCOc1c(Br)cc(/C=C(\C#N)C(=O)NC2CC2)cc1OC	85*	87*	-3	56*	14	78*	67*	84*
CCOC(=O)c1ccc(S(=O)(=O)Nc2cc(S(=O)(=O)Nc3ccc(OC)cc3)ccc2O)cc1	-7	0	nt	-1	21	nt	nt	nt
O=C(NCCO)c1cccc2c1-c1ccccc1C2=O	1	-2	21	3	2	nt	nt	nt
CCOc1ccccc1N(C)C(=O)c1nn(-c2ccc(OC)cc2OC)c(=O)c2ccccc12	37	27	13	15	26	nt	nt	nt
O=C(O)c1ccccc1NC1CCCCC1NS(=O)(=O)c1ccccc1 (stereo not given)	10	4	22	-1	-5	nt	nt	nt
O=C(Nc1nnc(S(=O)(=O)N2CCCCCC2)s1)c1ccccc1F	47*	56*	-50	31	1	32*	nt	55*
c1cnc2ccc(C(c3nnnn3C3CCCCC3)N3CCCCC3)cc2c1 (stereo not given)	37	40	2	4	-2	nt	nt	nt
CC(=O)N(CN1C(=O)c2ccccc2C1=O)c1cccc(C)c1	17	8	-4	3	1	nt	nt	nt
COc1ccc(S(=O)(=O)N2CCOCC2)cc1C(=O)NC1CCCCCC1	5	17	nt	10	-5	nt	nt	nt
Nc1nn2cc(-c3ccc(Br)cc3)nc2c2ccccc12	41*	77*	nt	59*	10	65*	65*	82*
Cc1cccc(N2CCN(S(=O)(=O)c3ccc4c(c3)NC(=O)C(C)S4)CC2)c1C (stereo not given)	50*	55*	6	10	4	21	nt	34
S=c1[nH]nc(C2CCCCC2)n1/N=C/c1ccccc1Br	42*	52*	-6	35	33	26	nt	63*
CCOC(=O)c1c2c(n(C)c1C)C(=O)C(=O)c1ccc(Br)cc1-2	57*	56*	nt	66*	5	27	44*	47*
O=C(c1ccc(Cl)c(Cl)c1)N1CCN(c2ccccn2)CC1	-4	8	10	-8	16	nt	nt	nt
O=c1cc(-c2ccc(C3CCCCC3)cc2)[nH][nH]1	59*	74*	5	29	16	32*	nt	-4
COc1ccc(C(=O)O/N=C(\N)c2ccc(OC)c(OC)c2)cc1	73*	53*	21	49*	19	78*	40*	64*
Cc1nc2c(Br)cc(Br)cc2cc1O	71*	76*	9	50*	5	61*	45*	83*
CSc1nc2ccc(S(=O)(=O)N(C)C)cc2s1	12	1	-15	-4	47	nt	nt	nt
C/C(=N/NC(=O)c1ccco1)c1cccc(NC(=O)c2ccc(C)o2)c1	13	6	-2	23	-8	nt	nt	nt
CCCCCC(=O)Nc1ccc(-c2csc(C)n2)cc1	-45	9	29	3	-34	nt	nt	nt
CCOc1ccccc1C(C(=O)NC1CCCCC1)N(C(=O)c1csnn1)C1CC1 (stereo not given)	24	27	12	7	25	nt	nt	nt
Cc1ccc(O)c(N=Cc2cc(Cc3ccccc3)cc([N+](=O)[O-])c2O)c1	52*	51*	25	37	38	29	nt	61*
COc1cc(CCC(=O)NCc2ccc(F)cc2)cc(OC)c1OC	3	6	7	-3	-16	nt	nt	nt
SMILES	tim10-1 inh	tim23-1 inh	NALP1 inh	TIM10 inh	NALP3 yeast inh	tim10-1 conf	TIM10 conf	tim23-1 conf
Cc1cc(-c2ccc(N=Nc3c(S(=O)(=O)O)cc4cc(S(=O)(=O)O)cc(N)c4c3O)c(C)c2)ccc1N=Nc1c(S(=O)(=O)O)cc2cc(S(=O)(=O)O)cc(N)c2c1O	65*	72*	nt	55*	34	66*	47*	77*
COc1ccc(C(=O)/C=C/Sc2nc3ccccc3o2)cc1	50*	75*	21	38	13	38*	nt	66*
CC(OC(=O)CNC(=O)C12CC3CC(CC(C3)C1)C2)C(=O)Nc1ccc(S(N)(=O)=O)cc1 (stereo not given)	6	29	14	11	-9	nt	nt	nt
CC(C)CNC(=S)NC(=O)c1ccc([N+](=O)[O-])cc1	40	53*	6	26	-21	32*	nt	42*
C=CCOC(=O)C(C#N)c1nc2ccccc2nc1N1CCN(Cc2ccccc2)CC1 (stereo not given)	47*	50*	18	36	7	36*	nt	43*
O=C1CCC(C(=O)N2CCN(c3cnccn3)CC2)CN1CCc1cccc(F)c1 (stereo not given)	12	-9	14	-2	3	nt	nt	nt
O=c1[nH][nH]c(-c2ccccc2)c1C=Nc1ccc(C(F)(F)F)cc1	20	25	3	4	6	nt	nt	nt
COc1ccc2c(c1)c1ccc3c(c1n2C)C(=O)C=CC3=O	47*	68*	4	55*	23	60*	93*	-19
O=C(CNc1cccc2ccccc12)N/N=C/c1ccc(OC(=O)/C=C/c2ccco2)cc1	nt	nt	24	nt	nt	nt	nt	nt
CCCOP(=O)(c1ccc(N(C)C)cc1)C(O)c1ccc(Cl)cc1 (stereo not given)	24	37	16	25	-3	nt	nt	nt
CCOC(=O)C1=C(Cc2ccc(F)cc2)C(=O)c2ccccc2C1=O	57*	66*	-4	64*	4	68*	57*	71*
CCC(=O)N1CCc2cc(S(=O)(=O)NC(C(=O)N3CCN(c4ccc(F)cc4)CC3)C(C)C)ccc21 (stereo not given)	24	19	13	-4	12	nt	nt	nt
COc1ccccc1NC(=O)c1cccc(S(=O)(=O)N2CCOCC2)c1	20	26	28	6	0	nt	nt	nt
COc1ccc(C(=S)N2CCOCC2)cc1OC(=O)c1ccc([N+](=O)[O-])cc1[N+](=O)[O-]	60*	58*	-12	71*	9	74*	68*	68*
COc1cc(/C=C2/SC(=S)N(Cc3ccccc3)C2=O)ccc1O	-1	42	10	16	31	nt	nt	nt
CC(C)(C)NC(=O)C(c1ccc(Cl)cc1)N(Cc1ccco1)C(=O)CCl (stereo not given)	53*	51*	4	37	-1	38*	nt	48*
Fc1ccccc1/C=N/n1c(C2CCCCC2)n[nH]c1=S	43*	65*	-1	48*	15	35*	51*	61*
CCc1c(C)c2cc(Cl)c(O)c(CN3CCCC3)c2oc1=O	12	12	21	-8	-17	nt	nt	nt

Bioassay records: PubChem, Sanford-Burnham Center for Chemical Genomics
